Assay outcomes from PubChem BioAssay.
PrPC surface inh – inhibitors of human cell surface prion protein PrPC, primary screen, cell-based, TR-FRET; TR-FRET read-out; inhibition, % at 13.8 µM; hit rate 0.43% among 370,000; Major prion protein (Homo sapiens), P04156; in the data active = inhibition above about 24%; note: 0% = median of the test wells and 100% = reference compound wells
PrP UTR inh – inhibition of PrP 5' UTR reporter expression; cell-based PrP 5' UTR mRNA reporter, plate reader; inhibition, % (concentration not given with the values); hit rate 0.35% among 340,000; AID 488862, 2010; in the data active = inhibition above about 52%; note: 0 = median of the neutral control wells
PfHsp40 rescue – rescue of yeast from PfHsp40 toxicity, primary screen, S. cerevisiae, ATP luminescence; S. cerevisiae expressing PfHsp40, growth rescue; growth rescue, % at 12.5 µM; hit rate 0.68% among 340,000; AID 504582, 2011; in the data active = growth rescue above about 28%, passing the limit was not always enough;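 note: yeast W303a lacking pdr1 and pdr3 grown in galactose medium; growth measured after three days at 30 °C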
PriA SSB inh – inhibitors of Klebsiella pneumoniae PriA binding to SSB C-terminal tail, primary screen, biochemical, AlphaScreen; PriA–SSB C-terminal tail interaction (Klebsiella pneumoniae); inhibition, % at 33 µM; AlphaScreen SSBct-PriA binding, biotinylated peptide; hit rate 0.6% among 430,000; AID 1272365, 2023; in the data active = inhibition mostly above about 37%, no sharp cut-off; inactive = mostly below about 20%;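 note: plate controls were negative control peptide for no effect and reference peptide for full effect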
MazF activator – activators of E. coli MazEF toxin-antitoxin RNase, primary screen, biochemical, fluorescence, uHTS; Endoribonuclease toxin MazF (Escherichia coli (strain K12)), P0AE70; FAM/BHQ RNA-DNA oligo cleavage fluorescence, 5 h; activation, % at 20 µM; hit rate 0.32% among 350,000; in the data active = activation above about 50%
Target sequence (P0AE70 whole entry, looked up): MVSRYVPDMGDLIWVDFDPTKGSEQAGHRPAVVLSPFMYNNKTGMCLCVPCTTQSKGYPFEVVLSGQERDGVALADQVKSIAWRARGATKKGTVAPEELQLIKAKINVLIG
* marks the source's active call; other numbers are inactive results; ! = not active in a repeat. Only some compounds are listed: those with a hit (about 1.8% of all), similar ones and a draw of the others.

Results for COc1ccc(-c2cnc(SCCNC(=O)c3ccccc3Br)[nH]2)cc1 ?
PriA SSB inh: 22

How did Cc1cccc(C(=O)N=c2c(C#N)cc3c(=O)n4cccc(C)c4nc3n2Cc2ccco2)c1 do in these assays?
PrPC surface inh: -3; PrP UTR inh: -5; PfHsp40 rescue: 0; PriA SSB inh: -9; MazF activator: 54*!

How did O=C1C=C(Nc2ccccc2O)c2ccccc2C1=O do in these assays?
PrPC surface inh: -26; PrP UTR inh: -67; PfHsp40 rescue: 74*; PriA SSB inh: 43; MazF activator: -41

What do the screens show for `Cc1ccc(C(=O)/C=C/c2ccccc2[N+](=O)[O-])cc1`?
PrPC surface inh: -1; PrP UTR inh: -43; PfHsp40 rescue: 2; PriA SSB inh: 6; MazF activator: -3

Results for COC(=O)C1CCN(c2c([N+](=O)[O-])cc(C(F)(F)F)cc2[N+](=O)[O-])CC1 ?
PrPC surface inh: 5; PrP UTR inh: -5; PfHsp40 rescue: -1; PriA SSB inh: 59*; MazF activator: 6

What do the screens show for `CCc1cccc2sc(N(CCN3CCOCC3)C(=O)c3cc(C)n(CC)n3)nc12`?
PriA SSB inh: -10

How did Cc1ccc(-c2csc(NC(CO)c3nc4ccccc4n3CCOCCO)n2)cc1 (stereo not given) do in these assays?
PrPC surface inh: -4; PrP UTR inh: -15; PfHsp40 rescue: 34*; PriA SSB inh: 0; MazF activator: 2

Results for CN(C)c1ccc(C=NNC(=O)C2CC2c2ccccc2)cc1 (stereo not given) ?
PriA SSB inh: 44*

Results for COc1cccc(-c2noc(C3CCCN(C(=O)c4ccccc4OC)C3)n2)c1 (stereo not given) ?
PrPC surface inh: 11; PrP UTR inh: -26; PfHsp40 rescue: -1; PriA SSB inh: 0; MazF activator: 5

How did CCOC(=O)C1=CN(Cc2cccc(Br)c2)S(=O)(=O)N(C)C1C (stereo not given) do in these assays?
PrPC surface inh: -1; PrP UTR inh: 47; PfHsp40 rescue: 40*; PriA SSB inh: -20; MazF activator: -2

Results for O=[N+]([O-])c1ccc(N=Nc2c(O)[nH]c3ccc(F)cc23)cc1 ?
PrPC surface inh: -7; PfHsp40 rescue: 0; PriA SSB inh: 5; MazF activator: -24

Results for O=C(CCc1c[nH]c2ccccc12)Nn1c(=S)[nH]c2ccccc2c1=O ?
PriA SSB inh: 21

How did C/C(CC(C)C)=N\NS(=O)(=O)c1ccc(C)c([N+](=O)[O-])c1 do in these assays?
PrPC surface inh: 3; PrP UTR inh: 1; PfHsp40 rescue: 2; MazF activator: 68*

How did Cc1ccc(-c2nnc(-c3ccccc3)c(-c3ccccc3)n2)cc1 do in these assays?
PrPC surface inh: -3; PrP UTR inh: -6; PfHsp40 rescue: 2; PriA SSB inh: 1; MazF activator: -11

Results for COC(=O)c1sc2ccc(C)cc2c1C(=O)OC ?
PrPC surface inh: -3; PrP UTR inh: -17; PfHsp40 rescue: 0; PriA SSB inh: -14; MazF activator: 1

What do the screens show for `COc1ccc2cc(C(=O)NCCc3ccccc3)[nH]c2c1`?
PrPC surface inh: 2; PrP UTR inh: -29; PfHsp40 rescue: 1; PriA SSB inh: 1; MazF activator: -2

How did Oc1ccc(CNc2ccccc2Cl)c2cccnc12 do in these assays?
PrPC surface inh: 10

How did C=C(C)COc1ccc(-c2[nH]ncc2-c2ccccc2)c(O)c1 do in these assays?
PrPC surface inh: -4; PrP UTR inh: -19; PfHsp40 rescue: 519*; PriA SSB inh: -12; MazF activator: -6

What do the screens show for `COC(=O)OCC12CCC(O1)C1(C)C(=O)OCC21` (stereo not given)?
PrPC surface inh: 0; PrP UTR inh: -30; PfHsp40 rescue: 0; PriA SSB inh: -11; MazF activator: -1

Results for COc1cccc(C(C)=C2SC(=S)NC2=O)c1 ?
PrPC surface inh: -8; PrP UTR inh: 6; PfHsp40 rescue: 83*; PriA SSB inh: -15; MazF activator: -11

What do the screens show for `Cn1c(NCc2ccccc2)nc2cc(-c3ccccc3)sc2c1=O`?
PrPC surface inh: 3

Results for c1ccc(Sc2ncnc3ccccc23)cc1 ?
PrPC surface inh: -2; PrP UTR inh: -30; PfHsp40 rescue: 0; PriA SSB inh: 4; MazF activator: 4

Results for COc1ccc(-c2cc(=O)n(-c3nc4ccccc4[nH]3)[nH]2)cc1 ?
PrPC surface inh: 7; PrP UTR inh: -26; PfHsp40 rescue: 2; PriA SSB inh: 40*; MazF activator: -1

Results for Nc1nc(-c2ccccn2)nc2sccc12 ?
PriA SSB inh: 126*

Results for Clc1ccc(OCCn2cnc(Cl)c2Cl)cc1 ?
PrPC surface inh: 4; PrP UTR inh: -10; PfHsp40 rescue: 12; PriA SSB inh: 43*; MazF activator: -1

Results for O=C(C(=O)N1CCC(CNC(=O)c2cccnc2Cl)CC1)c1cc2ccccc2o1 ?
PrPC surface inh: -6

Results for CCc1ccc(NC(=O)CN(c2cc(C)cc(C)c2)S(=O)(=O)c2c(C)[nH]c(=O)[nH]c2=O)cc1 ?
PrP UTR inh: -5; PfHsp40 rescue: -1; PriA SSB inh: -2; MazF activator: 6

What do the screens show for `O=C(NN=Cc1ccc(O)cc1O)c1ccc(CN2C(=O)c3cccc4cccc2c34)cc1`?
PriA SSB inh: -14

Results for O=C(/C=C/c1ccccc1[N+](=O)[O-])c1ccccc1Br ?
PrPC surface inh: -11; PrP UTR inh: -20; PfHsp40 rescue: 60*; PriA SSB inh: 15; MazF activator: -22

Results for Oc1[nH]c2ccccc2c1N=Nc1ccccc1 ?
PrPC surface inh: 6; PrP UTR inh: -37; PfHsp40 rescue: 1; PriA SSB inh: -5; MazF activator: 158*

What do the screens show for `O=C(Cn1cnc2ccc(Cl)cc2c1=O)c1cccs1`?
PrPC surface inh: 13; PrP UTR inh: -12; PfHsp40 rescue: 0; PriA SSB inh: -16; MazF activator: 0

What do the screens show for `Cc1ccc(C)c(-c2cc(C(=O)NNC(=S)NCC(C)C)c3ccccc3n2)c1`?
PrPC surface inh: 5; PrP UTR inh: -20; PfHsp40 rescue: 82*; PriA SSB inh: 11; MazF activator: -3

What do the screens show for `C#CCn1c(=NC(=O)c2cc3cc([N+](=O)[O-])ccc3s2)sc2cccc(OC)c21`?
PriA SSB inh: -9

What do the screens show for `Cn1cc(S(=O)(=O)N2CCCN(C(=O)c3cnn(-c4ccccc4)n3)CC2)cn1`?
PriA SSB inh: -17
